Pf Dd2 inh: blocks in vitro growth of P. falciparum Dd2; 4.3% of 120,000 active; P. falciparum Dd2 growth, SYBR Green, 72 h; AID 1347417; Potency, µM (titrated, usually from 28.9 µM), for inactives: at the top dose activity, negative = inhibition, hits mostly inhibitors; active means well fitted inhibition curve with a large enough effect;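 further: plate controls were DMSO vehicle for no effect and reference drug for full effect; nearly all actives have a fitted effect of over 65% in size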
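Readout: SYBR Green fluorescence, 485 nm excitation, 535 nm emission, after ~16 h lysis at 37C. Before that, Dd2-infected red cells (2.5% hematocrit) grew 72 h with compound, 29 uM top final concentration.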
An asterisk follows results filed as active; i = inactive; [ ] = another dose, or the depositor's remark. Many of the other results were omitted from the sample, so hits are more common in it than they were. Potency means the concentration at half of the fitted maximal effect.

SMILES | Pf Dd2 inh
CC(=O)Nc1cccc(-c2cc3c(cn2)CN(Cc2ccccc2)CCN3)c1 | i
COc1ccc(F)cc1-c1ccccc1CN | 10µM*
Cc1cccc(C(=O)NCC23CCC=C2N(C)C(=O)CC3)c1 (configuration not stated) | -1.9%
COCc1c(C(=O)N2CC(F)(F)C[C@H]2c2nc(C)no2)noc1C | 23.9%
COc1ccc(Nc2cnc3ccc(-c4ccc(OC)c(OC)c4)nn23)cn1 | i
COc1cc2c(cc1OCc1ccccc1)N([S+](=O)([O-])c1ccc3c(c1)CCO3)CC21CCN(C)CC1 | 3.55µM*
CCNC(=O)[C@@H]1C[C@H](NC(=O)c2cc(C)on2)CN1Cc1cnn(CC)c1 | 2.8%
O=C(Cc1c[nH]c2ncc(-c3ccccc3)cc12)NCCc1ccccc1 | i
CCOc1ccc(CCNC(=O)CCc2c(C)nc3c(c(C)nn3-c3ccc(C)c(C)c3)c2C)cc1 | 2.9%
O=C(Cn1cc(C(=O)c2ccco2)c2ccccc21)Nc1ccc(Br)cc1 | -14.9%
O=C(CN1C(=O)NC2(CCOCC2)C1=O)N1CCN(c2ccccc2F)CC1 | i
Cc1ccc(SCC(=O)Nc2ccc3oc(-c4cccc(C)c4)nc3c2)cc1 | -3.9%
CCc1ccc(C(=O)Nc2ccc3c(N4CCOCC4)ncnc3c2)cc1 | i
CC(=O)N1CC(N(Cc2ccccc2)C2CCOCC2)C1 | -4.0%
CC(=O)Nc1ccc(NC(=O)Cn2c(C)cc3nc4n(c(=O)c32)CCCCC4)cc1 | i
O=C(COc1ccccc1)N(Cc1cccnc1)c1nc2ccc(Cl)cc2s1 | -20.8%
Fc1ccc(-c2cc(CC3(NCc4cccnc4)COC3)no2)cc1 | -11.1%[44.1 µM]
Cn1c([C@H]2CCN(C(=O)NC3CCCCC3)C2)nc2ccccc21 | i
Cc1cccc(OCCc2noc(C3CCNC3)n2)c1 (configuration not stated) | i
c1cc(-c2nc(-c3ccc(OC4CNC4)cc3)no2)ccn1 | 3.98µM*
COc1ccc(-n2ncc3c(N4CCN(c5cccc(C)c5)C(C)C4)ncnc32)cc1 (configuration not stated) | 5.62µM*
COCC(=O)N1CCN2C(=O)N(C)C[C@H]2C1 | -1.1%[44.1 µM]
O=C(NCc1cccnc1)C1c2ccccc2C(=O)N(Cc2ccccc2)C12CCCC2 (configuration not stated) | -8.8%
Cc1cccc(N2CCN(c3nc4ccccc4c4nnc(C)n34)CC2)c1C | 0.891µM*
O=C1NC2(CCN(Cc3cccc4ccccc34)C2)OCc2ccccc21 (configuration not stated) | i
SMILES | Pf Dd2 inh
OCc1cccc(-c2ccc3ncc(Nc4ccnc(N5CCOCC5)c4)n3n2)c1 | i
CCOC(=O)CCc1c(C)nc2c(c(C)nn2-c2ccc(C)cc2)c1C | 15.2%
Cc1cccc(C)c1-c1cc(C(=O)NC2CC2)c2cnn(C)c2n1 | 0.9%
COc1ccc(NC(=O)N2c3ccccc3CC2c2nc(C(C)C)no2)cc1OC (configuration not stated) | 3.3%[5.79 µM]
CN1CCNc2cc(NCc3ccccc3)ncc2C1 | -1.4%[44.1 µM]
Cc1noc(-c2ccc(OC3CN(C(=O)c4cccn4C)C3)cc2)n1 | 4.8%[5.79 µM]
CNC(=O)[C@@H]1CN(C(=O)c2cc(F)cc(F)c2)C[C@H]1COC | 21.6%
Cc1ccc2nc3n(c2c1)[C@@H](CNC1CCCCC1)COC3 | -19.4%[44.1 µM]
O=C(NCC1(COc2cnccn2)C[C@@H](O)[C@@H](O)C1)C1CC1 (some centres not stated) | 9.4%[44.1 µM]
COc1cccc(-c2ncc3c(n2)OCCN(Cc2ccc(F)cc2F)C3=O)c1 | -21.2%[44.1 µM]
O=C(Nc1ccccc1)N1CC(Oc2ccc(-c3noc(-c4ccncc4)n3)cc2)C1 | -17.9%
Cc1cccc(Nc2ncc(NC(=O)c3cccc(F)c3)c(Nc3cccc(C)c3)n2)c1 | 2.24µM*
CCCc1cnc2c(c1SCc1cccc(C)c1)c(=O)n(C)c(=O)n2C | 11.2µM*
CC(C)Oc1ccc2c(NC(=O)Cn3cccnc3=O)nn(CC(F)(F)F)c2c1 | 18.5%
O=S(=O)(Cc1ccccc1)NC[C@H]1Cn2c(-c3ccc(F)cc3)cnc2CO1 | i
Cn1ncc2c(C(=O)NC3CC3)cc(-c3cccc(C(F)(F)F)c3)nc21 | -21.8%
C#C[C@H]1CN2CC[C@H]1C[C@@H]2CNS(=O)(=O)c1ccc(Cl)cc1 | 5.01µM*
CN(Cc1cc(C[C@@H]2C[C@H](NCc3ncc[nH]3)C2(C)C)no1)c1ccccc1 | i
COc1cc(OC)cc(N2C(=O)N(CC(=O)c3ccc(F)cc3)c3ccccc3S2(=O)=O)c1 | 8.91µM*
COCC1CN(S(=O)(=O)c2cccs2)CC12CCNCC2 (configuration not stated) | 29.6%
Cc1noc(C)c1[S+](=O)([O-])N1CCC2(CC1)COc1ccccc1NC2=O | 8.91µM*
Cc1ccc(C(=O)NCCn2ccn3nc(-c4cc(C)ccc4C)cc3c2=O)cc1 | i
COc1ccc(CCNC(=O)c2cc(=O)c3cc(C)cc(C)c3o2)cc1OC | 6.7%
COCCCNc1cc(-c2cccc(C(F)(F)F)c2)nc2c(C)noc12 | i
COc1cc2c(cc1OC1CCCC1)NC(=O)C21CCN(c2cc(NC3CC3)ncn2)CC1 | -23.4%
SMILES | Pf Dd2 inh
Fc1ccccc1OCC1CCCN(c2nccc(-c3cccnc3)n2)C1 (configuration not stated) | 3.7%
COc1cc2c(cc1OCc1ccccc1)N(C(=O)c1ccccc1OC)CC21CCN(C)CC1 | 3.98µM*
COc1cccc(CCC(=O)NCCC2CCN(C(=O)Nc3ccc(F)cc3F)CC2)c1 | -24.6%
COC(=O)CNC(c1ccccc1)c1cc(Br)ccc1NC(=O)c1ccc(Cl)cc1 (configuration not stated) | i
COc1ccc(-c2ccc3ncc(Nc4cccc(Cl)c4)n3n2)cn1 | -6.7%[44.1 µM]
O=C(Cc1c[nH]c2ncc(-c3ccc(Oc4ccccc4)cc3)cc12)NCc1cccnc1 | 8.91µM*
O=C(Nc1ccc(Cl)nc1)c1cc2cccnn2n1 | i
Cc1cn2nc(C(=O)N3CCC(NC(=O)c4cccc(Cl)c4)CC3)cc2c(=O)[nH]1 | i
CC(=O)Nc1cccc2ccc(OCc3nnc(C(=O)N4CCC[C@@H]4c4ccc(Br)cc4)n3Cc3ccccc3)cc12 | 11.2µM*
COc1ccc(-c2noc(-c3ccc(NC(C)c4ccccc4)c([N+](=O)[O-])c3)n2)cc1OC (configuration not stated) | 1.9%

From PubChem
